Measured values taken from PubChem BioAssay AID1259415 (National Center for Advancing Translational Sciences (NCATS), 2018).
About 18,000 (4.4%) of roughly 410,000 compounds were called active. Another 7% or so got no clear call; they are omitted. Rule as the data show it: active = activity change below about -60%; inconclusive = no clear call, values can overlap the other calls; inactive = above about -39%. For the sample, actives were picked, then their nearest neighbours and some compounds at random.

Assay: qHTS Assay for inhibitors of the human cytomegalovirus (HCMV)
Conditions: HFF cells, HCMV-luciferase reporter, 72 h; at 57.5 µM; active compounds read low
Outline: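 Compounds were evaluated in HFFs infected with an HCMV luciferase reporter virus (MOI 1 PFU/cell). Luciferase in lysates collected 72 h post infection served as the replication measure.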
% is scaled to controls: 0 for no effect and ±100 for the full control effect.

Row | Compound | activity change, negative = inhibition
1 | Oc1cccc(/C=N/Nc2ccc(Cl)nn2)c1O | -95.1% (active)
2 | CCOc1cccc(/C=N/NC(=S)NCCN2CCOCC2)c1O | -99.8% (active)
3 | COc1cc(OC)cc(C(=O)NCCc2csc3nc(-c4ccccc4F)nn23)c1 | -6.5% (inactive)
4 | Cc1ccc(S(=O)(=O)N2CCCCC2)cc1NC(=O)[C@@H]1CCCN1C(=O)c1cccs1 | 0% (inactive)
5 | CCCCOC(=O)CCCc1ccc([N+](=O)[O-])cc1[N+](=O)[O-] | -14.8% (inactive)
6 | Cc1ccc(Nc2nc(CSc3nnc(-c4ccncc4)n3-c3ccccc3C)cs2)cc1 | -86.5% (active)
7 | CCOc1ccccc1NC(=O)Cn1nnc(C(=O)NCc2cccs2)c1N | -78.3% (active)
8 | O=C(Nc1nccs1)c1cc(S(=O)(=O)N2CCOCC2)c(Cl)cc1Cl | 32.2% (inactive)
9 | O=Cc1c(N2CCN(c3cccc(Cl)c3)CC2)nc2ccccn2c1=O | -31.6% (inactive)
10 | Cc1cccc(N(Cc2ccccc2)C(=O)c2ccccc2F)c1 | 1.73% (inactive)
11 | N#Cc1cccc(CN2CCC(=O)N([C@H](CO)c3ccccc3)CC2)c1 | -24.2% (inactive)
12 | CC(=O)c1sc(N2C(=O)c3oc4ccccc4c(=O)c3C2c2ccc(C)cc2)nc1C (centres undefined) | 24.4% (inactive)
13 | O=c1c(=O)n(Cc2c(F)cccc2Cl)ccn1Cc1ccccc1 | -4.43% (inactive)
14 | O=C(Cn1ncc2c3ccccc3n(Cc3ccccc3)c2c1=O)NC1CCCCCC1 | 12.7% (inactive)
15 | COCC(C)n1c(C)cc(C(=O)COc2ccc(C)nc2[N+](=O)[O-])c1C (centres undefined) | -71.3% (active)
16 | CCCCN=C(N)/C(C(=O)OCC)=C(\O)c1ccc(OC)cc1 | -26.4% (inactive)
17 | COc1cccc(CNC(=O)C2CCN(S(=O)(=O)c3ccc4c(ccn4C)c3)CC2)c1 | 16.9% (inactive)
18 | Cc1nc(=O)c(-c2ccccc2)c(C)n1-c1ccc(Br)cc1 | -37% (inactive)
19 | C/C(Cc1ccccc1)=N\NC(=O)CNC(=O)c1ccccc1Cl | 22.5% (inactive)
20 | Cc1ccc(-c2nc(Cn3c(=O)cc(-c4ccccc4)c4c(C)nn(C)c43)c(C)o2)cc1 | -9.59% (inactive)
21 | COc1ccc(-c2[nH]c3c(c2-c2c(-n4cccc4)n(C)c(=O)n(C)c2=O)c(=O)n(C)c(=O)n3C)cc1 | 12.5% (inactive)
22 | CCOC(=O)c1cc2cc(OC)ccc2n1C1CCN(C)CC1 | -32.2% (inactive)
23 | COc1ccccc1/C=N\Nc1cc(C)nc(-n2nc(C)cc2C)n1 | -94.4% (active)

Row | Compound | activity change, negative = inhibition
24 | O=C(CN1C(=O)c2ccccc2S1(=O)=O)N1CCc2ccccc21 | -93.9% (active)
25 | COc1ccc(Cc2nnnn2CC(=O)O)cc1 | -17% (inactive)
26 | CCn1cc(C(=O)NCCc2ccccc2)c(=O)c2cc(S(=O)(=O)N3CCCCCC3)ccc21 | -9.08% (inactive)
27 | CCn1c(C)c(C)c2cc(C(=O)NCCc3cc(OC)ccc3OC)ccc21 | 0% (inactive)
28 | O=C(CSCc1cnn(-c2ccccc2)c1-n1cccc1)NCc1ccc(Cl)cc1 | -3.89% (inactive)
29 | COc1ccc(C2NC(=O)N(C)C3=C2C(=O)N(c2ccc(C(=O)O)cc2)C3)cc1 (centres undefined) | 15.3% (inactive)
30 | COc1ccc(CCNCc2c(-c3ccccc3)n(C)c3ccccc23)cc1 | -5.91% (inactive)
31 | CN(C)S(=O)(=O)c1cc(C(=O)Nc2ccn(C)n2)c(Cl)cc1Cl | 0% (active)
32 | COC(=O)c1ccc(CSc2nnc(N)s2)o1 | -25.6% (inactive)
33 | CSc1nc(N(C)NC(=O)c2cccc(C)c2)c2ccccc2n1 | -87.3% (active)
34 | Cc1ccc(C(=O)Nc2ccccc2F)cc1S(=O)(=O)N1CCOCC1 | 31.5% (inactive)
35 | CCNC(=O)c1cnn(-c2ccccc2)c1-c1ccccc1 | -99.9% (active)
36 | COc1cc2nc(SCC(=O)Nc3ccccc3F)n3nc(-c4ccccc4)nc3c2cc1OC | -6.09% (inactive)
37 | CC(C)(C)c1ccc(CN2C(=O)CN=C(c3ccccc3)c3ccccc32)cc1 | -79.6% (active)
38 | CCCCc1nn2c(=O)cc(COC(=O)c3ccccc3NC(=O)C(C)(C)C)nc2s1 | -7.43% (inactive)
39 | CCCCn1c(N)c(N(CC)C(=O)/C=C/c2ccco2)c(=O)[nH]c1=O | 14.2% (inactive)
40 | O=C(CCc1ccc(S(=O)(=O)N2CCOCC2)cc1)Nc1ccc2ccccc2c1 | -9.83% (inactive)
41 | CCOCCCNC(=O)c1c(NC(=O)Cc2coc3ccc(C)cc23)sc2c1CCC2 | -5.35% (inactive)
42 | Cc1c(NS(=O)(=O)c2cccc(C(=O)Nc3ccc(SC(F)F)cc3)c2)c(=O)n(-c2ccccc2)n1C | -2.26% (inactive)
43 | Cc1ccc(C)n1-c1nnc(N2CCC(C(=O)NCc3ccccc3Cl)CC2)s1 | -16.5% (inactive)
44 | O=C(COC(=O)CCc1c[nH]c2ccccc12)Nc1cccc(Cl)c1 | -16% (inactive)
45 | C/C(=N\NC(=O)c1ccccc1F)c1ccccn1 | -113% (active)
46 | CCN(CC)c1ccc(/C=N/Nc2nc(C)cc(C)n2)c(O)c1 | -102% (active)

Row | Compound | activity change, negative = inhibition
47 | Cc1cc(Cl)ccc1OCC(=O)N(Cc1ccc(N(C)C)cc1)C1CCS(=O)(=O)C1 (centres undefined) | 15.4% (inactive)
48 | Fc1cccc(-n2ncc3c2ncn2nc(-c4ccccc4Cl)nc32)c1 | -25.2% (inactive)
49 | Cc1ccc(NC(=O)Cn2nnc3sc4c(c3c2=O)CCC(C)C4)cc1 (centres undefined) | -19.7% (inactive)
50 | Cc1cc(C)c(NC(=O)CSc2nc3nccnc3c(=O)n2CCc2c[nH]c3ccccc23)c(C)c1 | -19.7% (inactive)
51 | O=C(Nc1nnc(C2CC(=O)N(c3ccc(Cl)cc3)C2)s1)c1ccco1 (centres undefined) | 5.75% (inactive)
52 | COc1ccc(NC(=O)CC2COc3ccccc3O2)c(OC)c1 (centres undefined) | 9.76% (inactive)
53 | CN(C(=O)COC(=O)CNC(=O)C12CC3CC(CC(C3)C1)C2)c1ccccc1 | 5.66% (inactive)
54 | CSc1nc(-c2ccc(F)cc2)nc2c1Cc1c(CO)cnc(C)c1O2 | 4.76% (inactive)
55 | NS(=O)(=O)c1ccc2nc(NC(=O)COc3ccccc3)sc2c1 | -8.44% (inactive)
56 | Cc1ccc(CSc2nc3cccnc3n2Cc2ccc(C(=O)NC3CC3)cc2)cc1 | 112% (inactive)
57 | COC(=O)C1(O)CC(C(C)C)=NN1C(=O)c1ccc(Cl)cc1 (centres undefined) | 27.1% (inactive)
58 | CCc1ccccc1N(C)C(=O)C1CCCN(c2ncnc3onc(-c4ccc(F)cc4)c23)C1 (centres undefined) | 6.75% (inactive)
59 | CN(C)c1cccc(C(=O)Nc2nc3ccc(S(=O)(=O)NC(C)(C)C)cc3s2)c1 | -29.3% (inactive)
60 | CCc1cc2c(cc3c(=O)n(CC(=O)NCc4cccc(Cl)c4)nc(CC)n32)s1 | 34.4% (inactive)
61 | CN(c1ccccc1)S(=O)(=O)c1ccc(C(=O)NCc2cccnc2)cc1 | -0.899% (inactive)
62 | CCc1ccc2ncc3c(-c4ccc(C)cc4)nn(CC(=O)NCc4ccccc4)c3c2c1 | -6.71% (inactive)
63 | O=C(NC1CCCC1)c1csc(C(O)c2cccc(Cl)c2)n1 (centres undefined) | -12.9% (inactive)
64 | COc1ccc(NC(=S)NCC2CCN(c3ccc(OC)cc3)C2)cc1 (centres undefined) | -63.2% (active)
65 | CCOC(=O)N1CCc2c(sc3c2C(=O)NC(c2ccccc2F)N3)C1 (centres undefined) | -3.15% (inactive)
66 | CN1C(=O)CC[C@@H](S(=O)(=O)c2ccccc2)[C@@H]1c1ccccc1 | 9.42% (inactive)
67 | CCc1ccc(NC(=O)c2cc(S(=O)(=O)NC3CCCCCC3)ccc2F)cc1 | -39.6% (inactive)
68 | O=C1OC(C(=O)Nc2cccc(Br)c2)Cc2ccccc21 (centres undefined) | 7.91% (inactive)
69 | CCOC(=O)c1ccc(N2C(=O)c3n[nH]c(C)c3C2c2ccc(O)c(OC)c2)cc1 (centres undefined) | -24.9% (inactive)

Row | Compound | activity change, negative = inhibition
70 | O=C(CCC(=O)N/N=C/c1ccc(Br)o1)N/N=C/c1ccc(Br)o1 | -61.8% (active)
71 | COc1ccccc1Nc1nc(N)nc(N)c1S(=O)(=O)c1ccccc1 | 21.5% (inactive)
72 | COc1ccc(CC(=O)N2CC(=O)Nc3ccc(Br)cc3C2c2ccc(F)cc2)cc1OC (centres undefined) | -3.53% (inactive)
73 | CC1CCCN(c2nc3c(S(=O)(=O)c4ccc(C(C)C)cc4)nnn3c3ccsc23)C1 (centres undefined) | 20% (inactive)
74 | CC1CN(C(=O)N2CCC(C(=O)NCc3ccco3)CC2)c2cc(Cl)ccc2O1 (centres undefined) | -3.73% (inactive)
75 | COc1ccccc1C(=O)Nn1c(-c2cccs2)nc2ccccc2c1=O | -71.7% (active)
76 | CCc1cccc(NC(=O)c2cc(-c3ccccc3)n[nH]2)c1 | 46.1% (inactive)
77 | CCOc1ccc(S(=O)(=O)NCCC(=O)NNC(=O)c2ccc(F)cc2)cc1 | 70.6% (inactive)
78 | Cc1cccc(N2CCN(S(=O)(=O)c3ccc4[nH]c5c(c4c3)CCCCC5)CC2)c1C | 16.6% (inactive)
79 | CCOc1ccc(NC(=O)c2cn(C3CCCCC3)c(=O)c3c2c2ccccc2n3C)cc1 | -4.97% (inactive)
80 | O=C(Cn1c(=O)n(-c2ccc(F)cc2)c(=O)c2sccc21)Nc1cccc(C(F)(F)F)c1 | -5.68% (inactive)
81 | Cc1ccccc1CSCCNC(=O)C1CCN(S(=O)(=O)Cc2ccccc2)CC1 | -4.14% (inactive)
82 | O=c1cc(CSc2ccccn2)nc(N2CCN(c3ccccc3)CC2)[nH]1 | 15.5% (inactive)
83 | CN(C)C(CNC(=O)c1cc(Br)c(Br)s1)c1ccco1 (centres undefined) | -67.9% (active)
84 | COC(=O)c1ccc(NC(=S)NN2CCOCC2)cc1 | 35.3% (inactive)
85 | CCOCCC(=O)Nc1ccc2c(c1)c(=O)n(C)n2-c1ccc2ccccc2c1 | -74.6% (active)
86 | CCc1ccc(N(CC)C(=O)CCn2cnc3onc(-c4ccc(F)cc4)c3c2=O)cc1 | 4.29% (inactive)
87 | O=C(Cc1ccc(Cl)cc1)NCCN1CCN(C(=O)Cc2ccc(Cl)cc2)CC1 | -18.4% (inactive)
88 | OC(COc1ccc(CN2CCSCC2)cc1)CN1CCCCC1 (centres undefined) | 0% (inactive)
89 | COc1ccc(CCNC(=O)c2c3c(nc4ccccc24)C(=O)N(C2CCCCC2)C3)cc1OC | -6.18% (inactive)
